Screens from PubChem.
Cy5 interf NS3h: enhances or quenches Cy5 fluorescence in NS3h assay; Cy5-dT15 DNA with NS3h, fluorescence interference; actives lie on both sides; signal over control mean, under 1 quenches; fluorescence interference ratio at 100 µM; 6% of 16,000 active; AID 720488;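 active = compound fluorescence over control fluorescence at most 0.8, a quencher, or at least a set upper limit, an enhancer; inactive = ratio between 0.8 and the set upper limit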
HCV NS3h FP: blocks HCV NS3 helicase binding to DNA | inhibition, % at 100 µM | NS3h Cy5-dT15 DNA binding, fluorescence polarization | 1.6% of 16,000 active | AID 687043;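 active = inhibition above the average over every tested compound plus 3 SD, cut at about 40% in these data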
Numbers without * were called inactive. In the library only some 6.8% were active in any assay of this set; here they are far more common.

Results for CCOC(=O)C(C(=O)OCC)C(CC(=O)c1ccccc1)c1ccccc1 (stereo unspecified) ?
Cy5 interf NS3h: 0.97; HCV NS3h FP: 5

What do the screens show for `COC(=O)c1c(C)oc2ccc(OCc3c(F)cccc3Cl)cc12`?
Cy5 interf NS3h: 0.91; HCV NS3h FP: 10

What do the screens show for `CCN1C(=O)/C(=C\c2ccc(-c3ccc(C)c(Cl)c3)o2)SC1=S`?
Cy5 interf NS3h: 1.1; HCV NS3h FP: 12

How did O=C1OC(c2ccccc2)=C/C1=C/c1ccc(-c2ccc([N+](=O)[O-])cc2)o1 do in these assays?
Cy5 interf NS3h: 0.8*; HCV NS3h FP: 12

Results for CC(=O)Nc1cc(-c2nc3ccccc3s2)ccc1Cl ?
Cy5 interf NS3h: 0.74*; HCV NS3h FP: 8

What do the screens show for `O=[N+]([O-])c1cc(NS(=O)(=O)Cc2ccccc2)ccc1F`?
Cy5 interf NS3h: 0.63*; HCV NS3h FP: -2

Results for O=C(Nc1ccc(-c2nc3ncccc3o2)cc1)c1ccc(-c2cccc(Cl)c2)o1 ?
Cy5 interf NS3h: 1.2*; HCV NS3h FP: -44

How did Cc1ccc(OCCNC(=O)c2cccc3ccccc23)cc1C do in these assays?
Cy5 interf NS3h: 0.99; HCV NS3h FP: 12

What do the screens show for `O=C(Nc1ccc(Cl)c(NC(=O)c2ccc(Cl)cc2Cl)c1)c1cccs1`?
Cy5 interf NS3h: 1; HCV NS3h FP: 10

How did COc1cc(/C=C2/SC(=S)N(CCC(=O)Nc3ccccc3C(=O)O)C2=O)cc(OC)c1OC do in these assays?
Cy5 interf NS3h: 0.9; HCV NS3h FP: 17

Results for COc1ccc(C2(CNC(=O)/C=C/c3ccccc3)CCCC2)cc1OC ?
Cy5 interf NS3h: 1; HCV NS3h FP: 16

Results for CSc1ccccc1NC(=O)c1nn2c(c1Br)NC(c1cccs1)CC2C(F)(F)F (stereo unspecified) ?
Cy5 interf NS3h: 0.74*; HCV NS3h FP: 9

Results for O=CN1N=C(c2ccccc2)CC1(O)C(F)(F)F (stereo unspecified) ?
Cy5 interf NS3h: 1.1; HCV NS3h FP: 1

What do the screens show for `COc1ccc(CN2CCN(Cc3ccc(OC)c(OC)c3)CC2)c(OC)c1`?
Cy5 interf NS3h: 1.2; HCV NS3h FP: 0

Results for COC(=O)c1ccccc1NC(=O)c1cnn2c(C(F)(F)F)cc(-c3ccccc3)nc12 ?
Cy5 interf NS3h: 0.65*; HCV NS3h FP: -1

How did CCc1ccc(OCC(=O)Nc2cccc(OC)c2)cc1 do in these assays?
Cy5 interf NS3h: 0.74*; HCV NS3h FP: 14

How did CCCCOc1ccc(NC(=O)CSc2nnc(-c3cccc(F)c3)n2-c2ccccc2)cc1 do in these assays?
Cy5 interf NS3h: 1.1; HCV NS3h FP: 2

What do the screens show for `O=C(CCN1C(=O)c2ccccc2C1=O)Nc1ccc(I)cc1`?
Cy5 interf NS3h: 0.98; HCV NS3h FP: 6

What do the screens show for `COCCNC(=O)c1ccc(Cl)c([N+](=O)[O-])c1`?
Cy5 interf NS3h: 1.1; HCV NS3h FP: 4

What do the screens show for `COC(=O)c1ccccc1NC(=O)CN(c1ccc(OC)c(Cl)c1)S(C)(=O)=O`?
Cy5 interf NS3h: 1; HCV NS3h FP: 18

How did O=c1c2cc3c(=O)n(-c4ccc(S)cc4)c(=O)c3cc2c(=O)n1-c1ccc(S)cc1 do in these assays?
Cy5 interf NS3h: 0.7*; HCV NS3h FP: 4

What do the screens show for `CCOC(=O)C1=C(O)/C(=C/c2ccc(OC)c(OC)c2)SC1=Nc1ccc([N+](=O)[O-])cc1`?
Cy5 interf NS3h: 0.99; HCV NS3h FP: -37

How did CC1=C(C(=O)Nc2cccc(Cl)c2)C(c2cccc(Br)c2)NC(=S)N1 (stereo unspecified) do in these assays?
Cy5 interf NS3h: 0.95; HCV NS3h FP: 7

What do the screens show for `O=C1/C(=C/c2ccccc2OCc2ccc([N+](=O)[O-])cc2)SC(=S)N1Cc1ccccc1`?
Cy5 interf NS3h: 1.1; HCV NS3h FP: 11

How did CN(C)c1ccc(NC(=O)c2ccccc2F)cc1 do in these assays?
Cy5 interf NS3h: 0.99; HCV NS3h FP: 8

Results for CC(=O)Nc1ccc2oc(-c3cccc(Cl)c3)nc2c1 ?
Cy5 interf NS3h: 1.2*; HCV NS3h FP: -20

Results for CCN(CC)c1ccc(NC(=O)c2ccc(I)cc2)cc1 ?
Cy5 interf NS3h: 1.3*; HCV NS3h FP: 16

How did CCc1cc(C)cc(OCCn2cc(C=C3C(=O)NC(=S)NC3=O)c3ccccc32)c1 do in these assays?
Cy5 interf NS3h: 1; HCV NS3h FP: -11

What do the screens show for `COC(=O)c1cc(NC(=O)C(C)(C)C)cc(C(=O)OC)c1`?
Cy5 interf NS3h: 1; HCV NS3h FP: 7

Results for CCOc1ccc2nc(SCC(=O)c3ccc(C)cc3C)sc2c1 ?
Cy5 interf NS3h: 0.76*; HCV NS3h FP: 4

What do the screens show for `O=C(Nc1ccccc1C(=O)Nc1ccccn1)c1ccc([N+](=O)[O-])cc1`?
Cy5 interf NS3h: 0.75*; HCV NS3h FP: -45

How did COc1cc(/C=N\N2C(=O)CSC2=S)ccc1OCCOc1ccc(C(C)(C)C)cc1 do in these assays?
Cy5 interf NS3h: 1.1; HCV NS3h FP: 11

How did Cc1ccc(C)c(OCC(=O)N/N=C\c2ccc(OC(=O)c3ccc4c(c3)OCO4)cc2)c1 do in these assays?
Cy5 interf NS3h: 1; HCV NS3h FP: 2

What do the screens show for `CCOc1ccc2nc(SCC(=O)NC(C)c3ccccc3)sc2c1` (stereo unspecified)?
Cy5 interf NS3h: 1; HCV NS3h FP: 6

Results for COc1ccc(NC(=O)CN(c2cccc([N+](=O)[O-])c2)S(=O)(=O)c2ccccc2)c(OC)c1 ?
Cy5 interf NS3h: 0.7*; HCV NS3h FP: 28

How did COc1ccc(N)cc1-n1c(C)ccc1C do in these assays?
Cy5 interf NS3h: 0.4*; HCV NS3h FP: 4

How did Cc1ccc(-c2cc(C(F)(F)F)n3ncc(C(=O)N(C)Cc4ccccc4)c3n2)cc1 do in these assays?
Cy5 interf NS3h: 0.61*; HCV NS3h FP: 9

How did O=C(COc1ccccc1[N+](=O)[O-])Nc1ccc2oc(-c3cccc(Cl)c3)nc2c1 do in these assays?
Cy5 interf NS3h: 1.1; HCV NS3h FP: -19

How did O=C(CCC(=O)OCC(F)(F)C(F)F)Nc1ccc(Cl)cc1Cl do in these assays?
Cy5 interf NS3h: 0.78*; HCV NS3h FP: 8

What do the screens show for `N#C/C(=C/c1ccc(-c2ccc(C(=O)O)c(Cl)c2)o1)C(=O)Nc1ccccc1`?
Cy5 interf NS3h: 0.98; HCV NS3h FP: 16

What do the screens show for `COc1cccc(OCCOc2cccc(/C=C3/SC(=S)NC3=O)c2)c1`?
Cy5 interf NS3h: 0.92; HCV NS3h FP: 20

What do the screens show for `CCc1ccccc1NC(=O)c1nn2c(c1Cl)NC(c1cccs1)CC2C(F)(F)F` (stereo unspecified)?
Cy5 interf NS3h: 1; HCV NS3h FP: 14

Results for COc1ccc2ccccc2c1C1NC(=O)NC(C)=C1C(=O)Nc1cc(Cl)ccc1C (stereo unspecified) ?
Cy5 interf NS3h: 0.97; HCV NS3h FP: 0

What do the screens show for `CCC(=O)Nc1ccc(NC(=O)c2ccc(Br)o2)cc1`?
Cy5 interf NS3h: 1; HCV NS3h FP: -3

How did COc1cc(C=C2C(=O)NC(=S)NC2=O)cc(Br)c1O do in these assays?
Cy5 interf NS3h: 1; HCV NS3h FP: 31

What do the screens show for `Cc1cc(-c2ccccc2)nc2cc(C(=O)Nc3ccc(Cl)cc3)nn12`?
Cy5 interf NS3h: 0.93; HCV NS3h FP: 6

What do the screens show for `CC(C)CN1C(=O)/C(=C/C2CC=CCC2)SC1=S` (stereo unspecified)?
Cy5 interf NS3h: 0.97; HCV NS3h FP: 9

How did Cc1cc(/C=C2\C(=O)NC(=S)N(c3ccc(Cl)cc3)C2=O)c(C)n1-c1cccnc1 do in these assays?
Cy5 interf NS3h: 1; HCV NS3h FP: 2
